# Screen size: about 5,500 compounds; about 2,000 (36%) were called active. Inconclusive results (about 18%) are left out. Some of the results follow. Unmarked numbers belong to inactive results. No stated cut-off is given here; in the data, active means normalized growth mostly below about 0.91 (no sharp cut-off); inconclusive means no clear call, values can overlap the other calls; inactive means mostly above about 0.92.
# Experiment: chemical genetic growth profiling, strain panel (AID 1159580);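 further: tested at 20 µM; growth read once vehicle control cultures reached saturation at 30 °C; 1 = growth at the plate median or of vehicle wells; lower values mean less growth of the strain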
# Conditions: growth OD
smiles,measurement,setting,value
O=C(Oc1cc(O)cc2c1C[C@@H](OC(=O)c1cc(O)c(O)c(O)c1)[C@@H](c1cc(O)c(O)c(O)c1)O2)c1cc(O)c(O)c(O)c1,normalized growth,"S. cerevisiae deletion strains, locus YJL187C, strain SWE1, hits give low values",1.02
same,normalized growth,"S. cerevisiae deletion strains, locus YJR043C, strain POL32, hits give low values",0.13 (active)
same,normalized growth,"S. cerevisiae deletion strains, locus YJR066W, strain TOR1, hits give low values",0.949
same,normalized growth,"S. cerevisiae deletion strains, locus YKL009W, strain mrt4, hits give low values",1.02
same,normalized growth,"S. cerevisiae deletion strains, locus YKL068W, hits give low values",0.985
same,normalized growth,"S. cerevisiae deletion strains, locus YKL085W, strain MDH1 (second series), hits give low values",1.03
same,normalized growth,"S. cerevisiae deletion strains, locus YKL085W, strain MDH1, hits give low values",1.03
same,normalized growth,"S. cerevisiae deletion strains, locus YKL160W, strain elf1, hits give low values",1.01
same,normalized growth,"S. cerevisiae deletion strains, locus YKR001C, strain vps1, hits give low values",0.599 (active)
same,normalized growth,"S. cerevisiae deletion strains, locus YKR026C, strain gcn3, hits give low values",0.984
same,normalized growth,"S. cerevisiae deletion strains, locus YKR091W, strain srl3, hits give low values",1.01
same,normalized growth,"S. cerevisiae deletion strains, locus YLL001W, strain dnm1, hits give low values",1.01
same,normalized growth,"S. cerevisiae deletion strains, locus YLL026W, hits give low values",1.01
same,normalized growth,"S. cerevisiae deletion strains, locus YLL041C, strain sdh2, hits give low values",1.01
same,normalized growth,"S. cerevisiae deletion strains, locus YLR027C, strain aat2, hits give low values",0.996
same,normalized growth,"S. cerevisiae deletion strains, locus YLR039C, strain RIC1, hits give low values",0.233 (active)
same,normalized growth,"S. cerevisiae deletion strains, locus YLR058C, strain SHM2, hits give low values",0.141 (active)
same,normalized growth,"S. cerevisiae deletion strains, locus YLR102C, strain apc9, hits give low values",0.948
same,normalized growth,"S. cerevisiae deletion strains, locus YLR113W, strain HOG1, hits give low values",1.06
same,normalized growth,"S. cerevisiae deletion strains, locus YLR221C, strain rsa3, hits give low values",1.03
same,normalized growth,"S. cerevisiae deletion strains, locus YLR258W, strain gsy2, hits give low values",1.01
same,normalized growth,"S. cerevisiae deletion strains, locus YLR262C, strain YPT6 (second series), hits give low values",1.01
same,normalized growth,"S. cerevisiae deletion strains, locus YLR268W, strain sec22, hits give low values",0.414 (active)
same,normalized growth,"S. cerevisiae deletion strains, locus YLR320W, strain mms22, hits give low values",1.04
same,normalized growth,"S. cerevisiae deletion strains, locus YLR330W, strain CHS5, hits give low values",0.613 (active)
same,normalized growth,"S. cerevisiae deletion strains, locus YLR342W, strain FKS1 (second series), hits give low values",0.198 (active)
same,normalized growth,"S. cerevisiae deletion strains, locus YLR342W, strain FKS1, hits give low values",1.04
same,normalized growth,"S. cerevisiae deletion strains, locus YLR357W, strain rsc2, hits give low values",1.01
same,normalized growth,"S. cerevisiae deletion strains, locus YLR370C, strain arc18, hits give low values",1.01
same,normalized growth,"S. cerevisiae deletion strains, locus YLR371W, strain rom2, hits give low values",0.602 (active)
same,normalized growth,"S. cerevisiae deletion strains, locus YLR384C, strain iki3, hits give low values",0.998
same,normalized growth,"S. cerevisiae deletion strains, locus YLR418C, strain cdc73, hits give low values",0.341 (active)
same,normalized growth,"S. cerevisiae deletion strains, locus YML016C, strain PPZ1, hits give low values",0.083 (active)
same,normalized growth,"S. cerevisiae deletion strains, locus YML032C, strain rad52, hits give low values",0.857 (active)
same,normalized growth,"S. cerevisiae deletion strains, locus YML120C, strain ndi1, hits give low values",1.01
same,normalized growth,"S. cerevisiae deletion strains, locus YML124C, strain tub3, hits give low values",0.824 (active)
same,normalized growth,"S. cerevisiae deletion strains, locus YMR078C, strain ctf18, hits give low values",0.938
same,normalized growth,"S. cerevisiae deletion strains, locus YMR125W, strain sto1, hits give low values",0.985
same,normalized growth,"S. cerevisiae deletion strains, locus YMR129W, hits give low values",1.01
same,normalized growth,"S. cerevisiae deletion strains, locus YMR205C, strain PFK2, hits give low values",1.02
same,normalized growth,"S. cerevisiae deletion strains, locus YMR223W, strain ubp8, hits give low values",0.666 (active)
same,normalized growth,"S. cerevisiae deletion strains, locus YMR231W, strain pep5, hits give low values",0.981
same,normalized growth,"S. cerevisiae deletion strains, locus YMR307W, strain GAS1, hits give low values",0.448 (active)
same,normalized growth,"S. cerevisiae deletion strains, locus YNL067W, strain RPL9B, hits give low values",0.366 (active)
same,normalized growth,"S. cerevisiae deletion strains, locus YNL071W, strain lat1, hits give low values",1.02
same,normalized growth,"S. cerevisiae deletion strains, locus YNL183C, strain NPR1, hits give low values",0.943
same,normalized growth,"S. cerevisiae deletion strains, locus YNL209W, strain ssb2, hits give low values",0.991
same,normalized growth,"S. cerevisiae deletion strains, locus YNL233W, strain BNI4, hits give low values",0.455 (active)
same,normalized growth,"S. cerevisiae deletion strains, locus YNL248C, strain rpa49, hits give low values",1.03
same,normalized growth,"S. cerevisiae deletion strains, locus YNL250W, strain rad50, hits give low values",0.953
same,normalized growth,"S. cerevisiae deletion strains, locus YNL271C, strain bni1, hits give low values",0.941
same,normalized growth,"S. cerevisiae deletion strains, locus YNL298W, strain CLA4, hits give low values",0.948
same,normalized growth,"S. cerevisiae deletion strains, locus YNL307C, strain MCK1, hits give low values",0.915
same,normalized growth,"S. cerevisiae deletion strains, locus YNL322C, strain KRE1 (second series), hits give low values",1.01
same,normalized growth,"S. cerevisiae deletion strains, locus YNR049C, strain mso1, hits give low values",1.03
same,normalized growth,"S. cerevisiae deletion strains, locus YNR052C, strain pop2, hits give low values",0.436 (active)
same,normalized growth,"S. cerevisiae deletion strains, locus YOL012C, strain htz1",0.207
same,normalized growth,"S. cerevisiae deletion strains, locus YOL147C, strain pex11, hits give low values",0.779 (active)
same,normalized growth,"S. cerevisiae deletion strains, locus YOR001W, strain rrp6, hits give low values",1.02
same,normalized growth,"S. cerevisiae deletion strains, locus YOR061W, strain CKA2, hits give low values",0.218 (active)
same,normalized growth,"S. cerevisiae deletion strains, locus YOR069W, strain VPS5, hits give low values",0.182 (active)
same,normalized growth,"S. cerevisiae deletion strains, locus YOR070C, strain gyp1, hits give low values",1
same,normalized growth,"S. cerevisiae deletion strains, locus YOR080W, strain dia2, hits give low values",1.02
same,normalized growth,"S. cerevisiae deletion strains, locus YOR083W, strain WHI5, hits give low values",0.999
same,normalized growth,"S. cerevisiae deletion strains, locus YOR106W, strain vam3, hits give low values",0.989
same,normalized growth,"S. cerevisiae deletion strains, locus YOR136W, strain idh2, hits give low values",0.795 (active)
same,normalized growth,"S. cerevisiae deletion strains, locus YOR144C, strain elg1, hits give low values",0.814 (active)
same,normalized growth,"S. cerevisiae deletion strains, locus YOR184W, strain ser1, hits give low values",0.445 (active)
same,normalized growth,"S. cerevisiae deletion strains, locus YOR231W, strain MKK1, hits give low values",1.02
same,normalized growth,"S. cerevisiae deletion strains, locus YOR265W, strain rbl2, hits give low values",1.02
same,normalized growth,"S. cerevisiae deletion strains, locus YOR270C, strain vph1, hits give low values",1.06
same,normalized growth,"S. cerevisiae deletion strains, locus YOR290C, strain snf2, hits give low values",0.988
same,normalized growth,"S. cerevisiae deletion strains, locus YOR316C, strain cot1, hits give low values",0.947
same,normalized growth,"S. cerevisiae deletion strains, locus YPL051W, strain arl3, hits give low values",1
same,normalized growth,"S. cerevisiae deletion strains, locus YPL055C, strain LGE1, hits give low values",0.139 (active)
same,normalized growth,"S. cerevisiae deletion strains, locus YPL078C, strain atp4, hits give low values",0.983
same,normalized growth,"S. cerevisiae deletion strains, locus YPL106C, strain sse1, hits give low values",1.01
same,normalized growth,"S. cerevisiae deletion strains, locus YPL240C, strain hsp82, hits give low values",1.01
same,normalized growth,"S. cerevisiae deletion strains, locus YPL256C, strain CLN2, hits give low values",1.07
same,normalized growth,"S. cerevisiae deletion strains, locus YPR119W, strain clb2, hits give low values",0.972
same,normalized growth,"S. cerevisiae deletion strains, locus YPR141C, strain kar3, hits give low values",0.974
same,normalized growth,"S. cerevisiae deletion strains, locus YPR163C, strain tif3, hits give low values",0.87 (active)
same,normalized growth,"S. cerevisiae deletion strains, locus YPR167C, strain met16, hits give low values",0.847 (active)
same,normalized growth,"S. cerevisiae deletion strains, strain wtn01, hits give low values",0.433 (active)
same,normalized growth,"S. cerevisiae strains, strain wild type, hits give low values",0.0757 (active)
